Screening data as filed in PubChem.
The full list was thinned out, with hits kept by preference.
Dicer inh: inhibitors of Dicer pre-microRNA processing, primary screen, biochemical, cat-ELCCA, chemiluminescence | AID 1347074, 2019 | 47,000 compounds, 6% hits | cat-ELCCA pre-miR-21 Dicer processing; hits give high values | z-score at 25 µM | Endoribonuclease Dicer (Homo sapiens), Q9UPY3; in the data active = z-score above about 3, passing the limit was not always enough;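 note: higher signal means more uncleaved substrate so more Dicer inhibition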
Hits are given with their value; n = inactive.

SMILES	Dicer inh
S=C(NNc1ccccc1)Nc1cccc(Cl)c1Cl	n
O=C(c1cccnc1)N(c1ccc2oc(=O)sc2c1)S(=O)(=O)c1ccc(Cl)cc1	10
O=C1c2cccc3cccc(c23)C(=O)N1c1ccccc1O	n
CCOC(=O)c1c(-c2ccccc2)oc2ccc(OCC(=O)OC)cc12	n
Cc1ccc2nc3c(cc2c1)c(=O)n(C)c1c3c(=O)n(C)c(=O)n1C	n
COc1cccc(N2C(=O)CC3(CC(C(=O)OCc4ccccc4)=NN3)C2=O)c1 (stereo not drawn)	n
C=CCOc1cccc(C(Nc2cc(C)ccn2)c2ccc3cccnc3c2O)c1 (stereo not drawn)	8.3
O=C(CCSc1nc(-c2ccc3c(c2)OCO3)cc(C(F)(F)F)n1)N1CCSCC1	n
COc1ccc(C(Nc2cc(C)ccn2)c2ccc3ccc(C)nc3c2O)cc1 (stereo not drawn)	n
COC(=O)C1=C(C(=O)OC)SC(=C2C(=S)C(C)(C)N(C(=O)C(C)C)c3ccc(C)cc32)S1	n
CC1CCc2c(sc3ncnc(SCc4ccc([N+](=O)[O-])cc4)c23)C1 (stereo not drawn)	n
NNC(=S)Nc1cccc(Cl)c1Cl	4.3
O=S(=O)(c1ccc2ccccc2c1)N1CC=C(c2ccccc2)CC1	n
Cc1ccc(S(=O)(=O)Oc2ccc(/C=C3\NC(=O)NC3=O)cc2)cc1	n
CC1CCc2c(sc3nnn(CC(=O)N4CCCC4)c(=O)c23)C1 (stereo not drawn)	n
CC(c1ccccc1)c1nnc(N)s1 (stereo not drawn)	n
COC(=O)c1c(C)oc2ccc(OCc3cc(C)ccc3C)cc12	n
N/C(=N\OC(=O)Nc1ccc(Cl)cc1)c1ncc([N+](=O)[O-])s1	n
Cc1nc2ccccc2c2c1C(=O)N(c1ccccc1C(=O)OCC(=O)C(C)(C)C)C2=O	4.7
COc1ccc(/C(O)=C2\C(=O)C(=O)N(CCN3CCOCC3)C2c2ccc(F)cc2)cc1 (stereo not drawn)	3.2
N=C(N)c1cc(Cl)cc(Cl)c1	n
CNC(=O)Nc1ccc(Oc2cncc(Cl)c2)nc1	n
COc1cc(NC(=O)C2CC(=O)N=C(N)S2)c(OC)cc1Cl (stereo not drawn)	n
Cc1ccc(C(NC(=O)C(C)C)c2cc(Cl)c3cccnc3c2O)cc1 (stereo not drawn)	n
Cc1cc(C)c2c(N)c(C(=O)c3ccc(-c4ccccc4)cc3)sc2n1	n
SMILES	Dicer inh
CC1(C)O[C@H]2O[C@H](CO)[C@@H](O)[C@H](O)[C@H]2O1	n
CC(C)COC(=O)c1ccc2c(c1)C1C=CCC1C(c1ccc(F)cc1)N2 (stereo not drawn)	n
CC(=O)OC[C@@H](OC(C)=O)[C@@H](OC(C)=O)[C@H](C#N)OC(C)=O	n
Cc1cc(C)c2c(-c3ccccc3)nn(-c3ccccc3)c2n1	n
COc1ccc(C2CC(=O)C3=C(C2)Nc2ccccc2NC3c2ccc3c(c2)OCO3)cc1OC (stereo not drawn)	n
c1ccc(-c2c(-c3ccccc3)n(Cc3ccco3)c3ncnc(NCCCn4ccnc4)c23)cc1	3.94
CCOC(=O)c1c(SC)nc2c(Cl)cccc2c1N(C)CCO	n
COc1ccc(Nc2nc(N)nc(CN3CCOCC3)n2)cc1	n
Cc1c(Cc2ccc(Cl)cc2)c(NCCCn2ccnc2)n2c(nc3ccccc32)c1C#N	4.4
CSCCC(NC(=O)c1ccc(C(F)(F)F)cc1)C(=O)NN (stereo not drawn)	n
COc1cc(C2Nc3ccccc3NC3=C2C(=O)CC(c2ccc4c(c2)OCO4)C3)ccc1OC(C)=O (stereo not drawn)	n
CCOC(=O)c1ccc(Oc2nc(N(C)C)nc(N(C)C)n2)cc1	n
COc1ccccc1NC(=O)CSc1nnc2c3ccccc3n(C)c2n1	n
CCOC(=O)c1c[nH]c2ccccc2c1=O	3
COCCCN1C(=O)C(=O)/C(=C(\O)c2ccc3c(c2)CC(C)O3)C12C(=O)N(C)c1ccccc12 (stereo not drawn)	n
CCc1ccnc(NS(=O)(=O)c2ccc(C)c(Cl)c2)c1	n
CCOC(=O)Cn1cnc2sc(-c3ccccc3)cc2c1=O	n
COc1cccc(C(=O)CC2(O)C(=O)N(C(C)C)c3ccccc32)c1 (stereo not drawn)	n
Cc1nc(C)c(-c2csc(Nc3ncccn3)n2)s1	n
O=C1C(=O)N(CC(O)CN2C(=O)C(=O)c3ccccc32)c2ccccc21	n
Cc1c(C(=O)O)ccc2c1NC(c1ccc(C(C)C)cc1)C1CC=CC21 (stereo not drawn)	3.36
CN(NC(=O)c1ccccc1Cl)c1cccc(F)c1C#N	n
S=c1[nH]nc2nnc3ccccc3n12	n
COc1ccc(/C(O)=C2/C(=O)C(=O)N(CCCN3CCOCC3)C23C(=O)N(C)c2ccccc23)cc1 (stereo not drawn)	n
CC1CN(S(=O)(=O)c2cccc(-c3cn4cc(Cl)ccc4n3)c2)CC(C)O1 (stereo not drawn)	n
N#C/C(=C\NCc1cccnc1)S(=O)(=O)Cc1ccc(Cl)cc1	n
CCOCCOC(=O)C1=C(C)NC2=C(C(=O)CC(C)(C)C2)C1c1cccc(Cl)c1 (stereo not drawn)	n
Cn1c2c(c3ccccc31)/C(=N/O)CCC2	3.9
Cc1occc1-c1nnc(SCC(=O)c2ccc(Cl)cc2)o1	n
